# Data from PubChem BioAssay (NCI).
# Several values for one entry are separate records, joined by “and”; a condition that tells them apart may be missing. Equal values may be shown once. The panel holds about 83,000 compounds, 20% with a hit somewhere; the sample as a whole holds those more often.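 Activity criterion: percent growth below 10, measured after cells in 96-well plates were exposed to a single compound concentration for 48 hours.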 Unmarked numbers belong to inactive results. Activity calls are given as the source filed them.
# Tested on: HL-60(TB) leukemia
# Experiment: NCI-60 one-dose screen, 48 h (100 = growth as untreated, 0 = no growth, -100 = all killed)
# Details: 10 µM unless noted
row,SMILES,growth
1,O=C(COc1ccc(/C=C2\Oc3ccccc3C2=O)cc1)Nc1nc2c(s1)CCCC2,-72.2% (active)
2,O=C1Nc2ccccc2[C@]12CC(c1ccccc1)=NN2,-15.8% (active)
3,COc1ccc(OC)c(NC=O)c1,62.2%
4,CC(C)C1C2=C(NCCN1C(=O)Cc1ccccc1)C(C)(C)N(Cc1ccccc1)C2=O (centres undefined),100%
5,O=C(CN1CCOCC1)Nc1nc(-c2cc3ccccc3oc2=O)cs1,102%
6,CCOc1ccc2[nH]c(=S)sc2c1,78.9%
7,C=C(C)[C@@H]1CC[C@]2(C(=O)NCCNCCN)CC[C@]3(C)[C@H](CC[C@@H]4[C@@]5(C)C/C(=C/c6ccncc6)C(=O)C(C)(C)[C@@H]5CC[C@]43C)[C@@H]12,74.1%
8,c1ccc(N2N=C(c3cccc(Nc4ccncc4)c3)CC2c2ccc3c(c2)OCO3)cc1 (centres undefined),-21.1% (active)
9,C=CCn1c(SCC(=O)Nc2ccc(C(=O)/C=C/c3cc4cc(OC)ccc4nc3Cl)cc2)nnc1-c1ccc(Br)cc1,81.3%
10,O=C1NN(C(=O)c2ccccc2)C(c2ccc(Cl)c(Cl)c2)=C/C1=C\c1ccccc1[N+](=O)[O-],12.7% [6.75 µM]
11,CCC(=O)N1C/C(=C/c2ccc(Cl)cc2)C(=O)/C(=C/c2ccc(Cl)cc2)C1,4.88% (active)
12,Cc1cc(NC(=O)CSCC(=O)O)no1,88.9%
13,Cc1cc(N)c2ccccc2[n+]1CCCCCCCCCC[n+]1c(C)cc(N)c2ccccc21,-65% (active) and -69.4% (active)
14,CN1C(=O)CNC(=O)[C@H](NC(=O)c2nc3ccccc3cc2O)CSSC[C@H]1C(=O)NCCCc1nc2ccccc2cc1O,-44.3% (active)
15,C(=C\c1nc2ccccc2[nH]1)/c1nc2ccccc2[nH]1,93.4%
16,CCN(CC)c1ccc(C(=N)c2ccc(N(CC)CC)cc2)cc1,-23.4% (active)
17,CCCCCCC(C)CC1=C(O)c2ccccc2C(=O)C1=O (centres undefined),37.5%
18,CNC(=O)Cc1nc(-c2cccc(NS(=O)(=O)c3c(F)cccc3F)c2F)c(-c2ccnc(Nc3ccccc3)n2)s1,57.8%
19,O=[P@@]1(c2ccccc2)O[C@H](COCc2ccccc2)[C@@H](OCc2ccccc2)[C@H](OCc2ccccc2)[C@H]1NCc1ccccc1,-25.1% (active)
20,O=C(CN1CCOCC1)Nc1ccc(-c2nc3ccccc3s2)cc1,101%

row,SMILES,growth
1,O=S(=O)(Nc1ccc(Cl)c(C(F)(F)F)c1)c1ccc(-c2cnc(C3CC3)o2)cc1,-38.6% (active)
2,CCC(=C(c1ccc(OCCN2CCCCC2)cc1)c1ccc(OCCN2CCCCC2)cc1)c1ccc(Cl)cc1,-62.4% (active)
3,Cc1ccc(S(=O)(=O)NCCCNc2nccc(-c3c(-c4cccc(F)c4)nc4occn34)n2)cc1,44.8%
4,N#Cc1c(Nc2ccccc2)nn2cc(-c3nc4ccccc4s3)c(N)nc12,100%
5,Oc1ccc(Cl)cc1-c1cc(-c2ccccc2Cl)[nH]n1,46.6%
6,CCOc1ccc(Nc2nc3c(s2)C(=O)c2ccccc2C3=O)cc1,25.1%
7,O=C(Cc1ccc(/C=C/C(=O)c2ncc[nH]2)cc1)Nc1ccc(C(F)(F)F)cc1,-5.94% (active)
8,Cc1ccc(Nc2nnc(-c3cc(-c4ccncc4)n(-c4ccccc4)n3)s2)cc1,66.3%
9,Ic1ccc2[nH]cc(SSc3c[nH]c4ccc(I)cc34)c2c1,-21.7% (active)
10,C/C(=N/NC(=O)Cn1c2ccccc2c2ccncc21)c1cccs1,83.5%
11,CC(C)=NNc1ccc([N+](=O)[O-])cc1[N+](=O)[O-],57.5%
12,Nc1nc2c([nH]1)c1[nH]c3ccccc3c1c1[nH]c3ccccc3c21,25.5%
13,O=C(CCl)N(O)c1ccc(/C=C/c2ccccc2)cc1,69.4% and 51%
14,Cc1ccc(/C=C/C(=O)c2ccc(N)cc2)c(C)c1,60.3%
15,COc1cnc2c(c1)C(=O)c1c-2n(CCCN2CCCC2)c(=O)c2cc([N+](=O)[O-])ccc12,-24.9% (active)
16,Cn1cc(-c2nonc2-c2c[nH]c3ccc(Br)cc23)c2cc(Br)ccc21,54%
17,CC1(C)Cc2c(sc3ncn4nc(-c5ccc(O)cc5)nc4c23)CO1,62.1%
18,C=C1C(=O)O[C@H]2[C@H]1CC/C(COC(=O)Nc1nc3ccccc3[nH]1)=C\CC[C@@]1(C)O[C@@H]21,5.13% (active)
19,COC(=O)CNC(=O)[C@@H](OC)[C@@H]1Cc2cc3cc(OC4CC(OC5CC(O)C(O)C(C)O5)C(O)C(C)O4)c(C)c(O)c3c(O)c2C(=O)[C@H]1OC1CC(OC2CC(OC3CC(C)(O)C(O)C(C)O3)C(O)C(C)O2)C(O)C(C)O1 (some centres undefined),41%
